Measured values published in PubChem BioAssay (NCI).
The panel holds about 79,000 compounds, 15% with a hit somewhere; the sample as a whole holds those more often. No stated cut-off is given here; in the data, active means growth inhibition above about 70%; inactive means the rest.

Legend:
[1] = NCI Yeast Anticancer Drug Screen. Data for the rad50 strain (AID 155);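 further: 0% = growth of vehicle-only cultures of the same strain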; conditions: S. cerevisiae rad50 strain growth inhibition; at 50.0 µM; active compounds read high
Summary of the method: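 Readout: growth inhibition relative to vehicle-treated cultures. Compound exposure was carried out in a genetically defined yeast strain deficient in DNA damage repair.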

[2] = NCI Yeast Anticancer Drug Screen. Data for the mec2-1 strain (AID 157); conditions: S. cerevisiae mec2-1 strain, at 50.0 µM, active compounds read high
Summary of the method: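 Growth inhibition is read against vehicle-treated controls after compound exposure of the mec2-1 yeast strain, which is defective in DNA damage repair or cell cycle control.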

[3] = NCI Yeast Anticancer Drug Screen. Data for the sgs1 mgt1 strain (AID 161);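 further: 0% = growth of cultures given vehicle only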; conditions: S. cerevisiae sgs1 mgt1 strain, at 50.0 µM, active compounds read high
Summary of the method: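 Growth of a repair-deficient yeast mutant was monitored after compound treatment and expressed as inhibition relative to vehicle-treated cultures.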

[4] = NCI Yeast Anticancer Drug Screen. Data for the cln2 rad14 strain (AID 165);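 further: 0% = growth equal to vehicle treated cultures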; conditions: S. cerevisiae cln2 rad14 strain, at 50.0 µM, active compounds read high
Summary of the method: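 Growth inhibition, relative to vehicle-treated controls, is the read-out. The test organism is a yeast strain with defined genetic alterations, cln2 rad14.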

[5] = NCI Yeast Anticancer Drug Screen. Data for the bub3 strain (AID 167); conditions: S. cerevisiae bub3 mutant strain, at 50.0 µM, active compounds read high
Summary of the method: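 Readout: yeast growth inhibition, expressed relative to vehicle-only wells. The test organism is a mutant strain from a panel with lesions in DNA repair or checkpoint genes.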

[6] = NCI Yeast Anticancer Drug Screen. Data for the mlh1 rad18 strain (AID 175); conditions: S. cerevisiae mlh1 rad18 strain growth inhibition; at 50.0 µM; active compounds read high
Summary of the method: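 Cells of a genetically altered yeast strain, deficient in DNA damage repair, were treated with compound. Their growth was then compared with that of vehicle-treated cultures to give inhibition.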

Measured: growth inhibition

Cn1ccc(=S)c2ccccc21
inactive: [1] 18.2% | [2] 1.25% | [3] 9.6% | [4] -56.1% | [5] -2.15% | [6] 19.5%

N#CCCCCCCO
inactive: [1] 14.6% | [2] -20.6% | [3] 11.4% | [4] 15.4% | [5] 5.35% | [6] 17.5%

CN1CCN(CCCNN)CC1
inactive: [1] 2.05% | [2] -17.1% | [3] -17.6% | [4] 3.55% | [5] -70.6% | [6] -30.1%

COc1ccc(/C=N/NC(=O)c2ccc(N)cc2)cc1
inactive: [1] -1.65% | [2] 3% | [3] 14.4% | [4] -15.9% | [5] 22.4% | [6] 8.75%

O=C(NCCCCCCNC(=O)Nc1cccc(C(F)(F)F)c1)Nc1cccc(C(F)(F)F)c1
inactive: [1] -9.65% | [2] -13.7% | [3] -4.05% | [4] -19.1% | [5] 2.4% | [6] 8.8%

CCCCn1cnc2c(SCc3ccc(Cl)cc3Cl)nc(N)nc21
inactive: [1] 1.15% | [2] 25.2% | [3] 7.35% | [4] 21.2% | [5] 15.3% | [6] -8.2%

CC(C)(C#N)OC(=O)c1cc([N+](=O)[O-])cc([N+](=O)[O-])c1
inactive: [1] 8.55% | [2] 4.45% | [3] 13.1% | [4] -14.9% | [5] -9.55% | [6] -2.1%

CC1=CCCCC1=O
inactive: [1] -7.25% | [2] -4.35% | [3] 5.6% | [4] 2.4% | [5] -12.9% | [6] -4.15%

Cc1cc2c(=O)cc(-c3ccc(O)cc3)oc2c(C(=O)O)c1C
inactive: [1] 2.7% | [2] -4.45% | [3] 14.3% | [4] 24.8% | [5] 0.6% | [6] 4.4%

COc1ccc2c(c1)CC[C@@H]1[C@@H]2CC[C@]2(C)C(=O)/C(=N/O)C[C@@H]12
inactive: [1] -15% | [2] 4.85% | [3] 1.85% | [4] -34% | [5] 31.5% | [6] -14.2%

O=c1[nH]c2cc([N+](=O)[O-])ccc2nc1/C=C(\O)c1ccco1
inactive: [1] 7.7% | [2] -14.2% | [3] 7.9% | [4] -0.65% | [5] -18.7% | [6] 22.1%

O=C1c2cc([N+](=O)[O-])ccc2-c2c(Cl)cc(NC(=O)C(F)(F)F)cc21
inactive: [1] -0.5% | [2] -11.3% | [3] 1.65% | [4] -40% | [5] 6.9% | [6] -2.55%

CCO/C=C1/N=C(c2cccc3ccccc23)OC1=O
inactive: [1] 3.15% | [2] -1.5% | [3] 5.7% | [4] -64.2% | [5] -1.85% | [6] 5.55%

OC1CSCCSCCCSCCSC1
inactive: [1] 34.1% | [2] 22.4% | [3] 44.5% | [4] 15.5% | [5] 35.1% | [6] 40.4%

COc1cc2c(oc(=O)c3c4occc4cc(OC)c23)c2cccc(O)c12
inactive: [1] -31.6% | [2] -47% | [3] -37.2% | [4] -13.6% | [5] -24.8% | [6] -56.2%

CCOC(=O)/C(F)=C/c1cccc(C#N)c1
inactive: [1] 41.6% | [2] -3.35% | [3] 8.1% | [4] 24.7% | [5] 30.7% | [6] 23.9%

Cc1nc2ccc(Cl)cc2c(Cl)c1CCCl
inactive: [1] 12.1% | [2] 6.5% | [3] -19.9% | [4] -8.15% | [5] 31.5% | [6] 13.8%

O=[N+]([O-])c1ccc(N=C/C=C\Nc2ccc([N+](=O)[O-])cc2)cc1
inactive: [1] 6.8% | [2] 14.8% | [3] 11.2% | [4] -13.4% | [5] 6.85% | [6] 14.8%

Nc1c2c(cc3c1C(=O)c1ccccc1C3=O)OCO2
inactive: [1] 47.8% | [2] 20% | [3] 29.4% | [4] 16.2% | [5] 22% | [6] 39%

CNC(=O)SC1=NS(=O)(=O)c2ccc(Cl)cc2N1
inactive: [1] 18.6% | [2] 19.5% | [3] 33.4% | [4] 23.1% | [5] 17.6% | [6] 42.5%
